The source of these data is PubChem BioAssay (NCI).

Among the test systems are NCI-H23 lung; NCI-H226 lung; NCI-H322M lung; HOP-62 NSCLC; NCI-H460 lung; HOP-92 NSCLC; NCI-H522 lung; A549/ATCC NSCLC; 786-0 renal; COLO 205 colon.
Test in all cases: NCI-60 one-dose screen, 48 h (100 = growth as untreated, 0 = no growth, -100 = all killed)
Details in all cases: 10 µM unless noted

The panel holds about 83,000 compounds, 20% with a hit somewhere; the sample as a whole holds those more often.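 Plates (96-well) were seeded with cells, treated with compound at one concentration, and incubated for 48 hours before percent growth was determined.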 Values without a mark were called inactive. Calls of active or inactive are those of the source. The calls were made as follows: active = growth percent below 10; inactive = the rest.

As for `CCOC(=O)c1ccc(NC(=S)NC(=O)c2ccc(NC(=O)C(C)C)cc2OC)cc1`, the growth in the assay on NCI-H23 lung was 15.9%; with NCI-H226 lung it was 22.3%; with NCI-H322M lung, 74.9%; with HOP-62 NSCLC it was 53.9%; in the assay on NCI-H460 lung, 44.5%; in the assay with HOP-92 NSCLC, 33.6%. Besides, the growth was 30.9% in the assay with NCI-H522 lung, 80.2% in the assay with A549/ATCC NSCLC, 85.2% in the assay on 786-0 renal and 37.5% with COLO 205 colon.

`Cc1oc(-c2ccccc2)nc1CN[C@@H]1C[C@@H]2C[C@H]([C@H]1C)C2(C)C`: the growth is -30% (active) with NCI-H23 lung; -29.8% (active) in the assay with NCI-H226 lung; 57.9% with NCI-H322M lung; 75% in the assay with HOP-62 NSCLC; 4.28% (active) with NCI-H460 lung; -11.4% (active) with HOP-92 NSCLC. In addition, the growth is 30.8% with NCI-H522 lung, 50.9% with A549/ATCC NSCLC, 21.8% in the assay on 786-0 renal and -69.3% (active) in the assay with COLO 205 colon.

Consider `O=C(CSc1nnc(-c2ccc(-c3nc4ccc(Cl)cc4[nH]3)cc2)o1)Nc1ccccc1`, for which the growth with NCI-H23 lung was -41.5% (active); in the assay on NCI-H226 lung it was -23.7% (active); in the assay with NCI-H322M lung, 37.6%; in the assay with HOP-62 NSCLC, -27.1% (active); in the assay with NCI-H460 lung it was -48.7% (active); with HOP-92 NSCLC it was 2.36% (active). Besides, the growth with NCI-H522 lung is -3.89% (active); in the assay with A549/ATCC NSCLC, -31.9% (active); with 786-0 renal, -59% (active); in the assay with COLO 205 colon it was 75.9%.

For `NCCCCn1c(SCCc2c[nH]c3ccccc23)nnc1-c1ccc2ccccc2n1`, the growth was 11.4% in the assay with NCI-H23 lung; 55.2% with NCI-H226 lung; 18.1% in the assay on NCI-H322M lung; -49.7% (active) with HOP-62 NSCLC; -76.9% (active) in the assay with NCI-H460 lung; -8.52% (active) with HOP-92 NSCLC. In addition, the growth with NCI-H522 lung is -73.1% (active); with A549/ATCC NSCLC, 8.17% (active); in the assay with 786-0 renal, -92.3% (active); in the assay with COLO 205 colon, -66.6% (active).

`COC(=O)c1cc(C(C)=O)n2c3ccccc3c3ccccc3c12`: the growth in the assay on NCI-H23 lung was 78.1%; with NCI-H226 lung it was 61.3%; with NCI-H322M lung, 104%; with HOP-62 NSCLC it was 57.9%; in the assay on NCI-H460 lung, 110%; in the assay on HOP-92 NSCLC, 28.1%. For the same compound, the growth with NCI-H522 lung was 86.4%; in the assay on A549/ATCC NSCLC, 96.9%; in the assay on 786-0 renal, 36.6%; with COLO 205 colon, 108%.

Consider `O=C(CSc1nnc(-c2ccc(-c3nc4ccccc4[nH]3)cc2)o1)Nc1ccccc1`, for which the growth in the assay on NCI-H23 lung is 63.1%; in the assay on NCI-H226 lung, 76.1%; in the assay on NCI-H322M lung, 84.4%; in the assay on HOP-62 NSCLC it was 63.2%; in the assay with NCI-H460 lung it was 12%; with HOP-92 NSCLC it was 54.1%. Also, the growth with NCI-H522 lung was 78%; with A549/ATCC NSCLC, 51.8%; in the assay with 786-0 renal, 22%; in the assay with COLO 205 colon, 118%.

For the compound `C[C@@H]1CN(c2ccc3ncc(C#Cc4cncc(C(=O)Nc5ccc(CN6CCN(C)CC6)c(C(F)(F)F)c5)c4)n3n2)C[C@@H](C)O1`, the growth was -87.5% (active) in the assay on NCI-H23 lung; -86.3% (active) in the assay with NCI-H226 lung; -78.9% (active) in the assay on NCI-H322M lung; -59.8% (active) in the assay with HOP-62 NSCLC; -80% (active) in the assay on NCI-H460 lung; -87.7% (active) in the assay with HOP-92 NSCLC. Moreover, the growth is -73.3% (active) in the assay with NCI-H522 lung, -59% (active) in the assay on A549/ATCC NSCLC, -95.9% (active) with 786-0 renal and -77.7% (active) in the assay on COLO 205 colon.

Regarding `Cc1nc2sccn2c1-c1nnc(SCC(C)C)o1`, the growth was 85.9% in the assay with NCI-H23 lung; 62% in the assay with NCI-H226 lung; 82.1% in the assay on NCI-H322M lung; 95.2% with HOP-62 NSCLC; 97% in the assay on NCI-H460 lung; 64.4% in the assay on HOP-92 NSCLC. The growth in the assay on NCI-H522 lung is 71.5%; with A549/ATCC NSCLC it was 91.3%; with 786-0 renal, 82.3%; with COLO 205 colon it was 106%.

For `COc1sc(/C=N/NC(=O)c2[nH]c3ccc(Br)cc3c2-c2ccccc2)cc1Br`, the growth with NCI-H23 lung was -14.1% (active); with NCI-H226 lung, 14.7%; in the assay on NCI-H322M lung, 31.4%; in the assay on HOP-62 NSCLC, 12.2%; in the assay with NCI-H460 lung it was -7.71% (active); with HOP-92 NSCLC, 63.7%. The growth with NCI-H522 lung was -35.8% (active); in the assay on A549/ATCC NSCLC, 6.26% (active); in the assay on 786-0 renal, -1.7% (active); with COLO 205 colon, 0.155% (active).

As to `Cc1nn(-c2ccccc2)c2nc(C)n(CC(=O)N/N=C/c3ccccc3O)c(=O)c12`, the growth was 28.8% with NCI-H23 lung; 21.6% with NCI-H226 lung; 29.4% with NCI-H322M lung; 31.3% in the assay on HOP-62 NSCLC; 4.76% (active) in the assay on NCI-H460 lung; 62.5% in the assay with HOP-92 NSCLC. In addition, the growth with NCI-H522 lung is 6.39% (active); with A549/ATCC NSCLC, 26.2%; in the assay on 786-0 renal it was 18.5%; in the assay with COLO 205 colon, 16.8%.

With `CN(C)c1nc(NCCNS(=O)(=O)c2ccc(C(=O)/C=C/c3ccc(C(F)(F)F)cc3)cc2)nc(N2CCOCC2)n1`, the growth with NCI-H23 lung is -64.2% (active); in the assay on NCI-H226 lung, 60.8%; with NCI-H322M lung, 72%; with HOP-62 NSCLC, 80.1%; with NCI-H460 lung, 28.8%; with HOP-92 NSCLC it was 32.3%. Moreover, the growth in the assay with NCI-H522 lung was 18.5%; in the assay with A549/ATCC NSCLC, 16.6%; with 786-0 renal, -85.1% (active); with COLO 205 colon, 16.1%.

On to `COc1ccc(NC(=O)NN2C(=O)c3ccccc3N(C)C2c2ccc(OC)cc2)cc1` (stereo not given), for which the growth in the assay on NCI-H23 lung was 100%; in the assay with NCI-H226 lung, 106%; in the assay with NCI-H322M lung, 95.8%; in the assay on HOP-62 NSCLC, 97.8%; in the assay with NCI-H460 lung, 109%; with HOP-92 NSCLC, 102%. The growth in the assay on NCI-H522 lung is 93%; with A549/ATCC NSCLC, 108%; in the assay on 786-0 renal it was 65.8%; in the assay with COLO 205 colon, 103%.

For the compound `CCOc1ccccc1[C@H]1C(C(=O)c2ccc(Cl)cc2)C2(N[C@@H]1c1ccccc1)C(=O)Nc1ccc(Br)cc12` (stereo not given in full), the growth in the assay on NCI-H23 lung is -39.1% (active); in the assay with NCI-H226 lung it was -68.4% (active); in the assay on NCI-H322M lung it was 15.8%; with HOP-62 NSCLC, 7.94% (active); in the assay on NCI-H460 lung, 2.95% (active); with HOP-92 NSCLC, -46.9% (active). The growth with NCI-H522 lung was -4.42% (active); in the assay on A549/ATCC NSCLC, 41%; with 786-0 renal, -76.5% (active); with COLO 205 colon, -82.3% (active).
